System: Plasmodium falciparum
Assay: GSK_TCMDC: Inhibition of Plasmodium falciparum Dd2 in whole red blood cells, using parasite LDH activity as an index of growth. Test compounds present at 2uM
Assay type: functional

Compound | Inhibition
CCCCCCNc1cc(C)nc2ccc(OC)cc12.Cl | 94%
COc1ccc(CCNC(=O)c2cc3c(=O)n4cccc(C)c4nc3n(C)c2=N)cc1 | 99%
CCOc1ccccc1C(=O)Nc1cccc(-c2nc3ncccn3c2C)c1 | 88%
CCc1c[nH]c2c(N(c3ccccc3)S(C)(=O)=O)cc(C(=O)N[C@@H](Cc3ccccc3)[C@H](O)CNC(C)(C)CCCC(C)C)cc12.O=CO | 96%
Cc1ccc(Oc2ccccc2NC(=O)CCc2nc3ccccc3c(=O)[nH]2)cc1 | 99%
Brc1ccsc1-c1nc(NCCC(c2ccccc2)c2ccccc2)no1 | 81%
O=C(CSc1nc2ccccc2c(=O)n1C1CC1)Nc1cc(C(F)(F)F)ccc1Cl | 96%
O=C(c1cccs1)N1N=C(c2cccs2)CC1c1cccc([N+](=O)[O-])c1 (stereo not given) | 27%
Br.Oc1ccc(CCNCCCCCCNCCc2ccc(-c3ccccc3)cc2)cc1O | 8%
COCCCNC(=O)c1ccc(O)c(-c2cc(Cl)cc(Cl)c2)c1 | 34%
COc1ccc2nccc([C@@H](O)CN3CCC(NC(=O)Cn4nc(-c5ccc(C(F)(F)F)cc5)ccc4=O)CC3)c2c1 | 90%
CCc1nc(N)nc(N)c1-c1ccccc1 | 1%
CC(C)(C)CCOC(=O)N1CCc2c(cc(O)c(O)c2Cl)C(c2ccc(O)cc2)C1 (stereo not given) | 95%
COC(=O)c1ccc(C(=O)NCCCCN2CCC(c3ccc4c(c3OC)CCCC4)CC2)cc1-c1ccc(C(F)(F)F)cc1 | 19%
Cc1cccc2nc(-c3cccc(-c4ccc(CNCc5cccc(N)c5)cc4)c3)[nH]c12.O=C(O)C(F)(F)F | 93%

Source: ChEMBL document CHEMBL1157539, “Thousands of chemical starting points for antimalarial lead identification” (Nature, 2010)
